Source: PubChem BioAssay (National Center for Advancing Translational Sciences (NCATS))
An excerpt weighted towards active compounds, which were near 1.2% of everything screened.
pAkt inh – blocks phosphorylation of Akt. activity change, % for hits at 50 µM. AID 651550. Neuro2A IGF-stimulated pAkt S473 HTRF, 20 min; hits give low values. hit rate 0.32% among 360,000; in the data active means activity change below about -80%; inconclusive means mostly about -51% to -80%
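Neuro2A cells in DMEM with 0.5% FBS, overnight at 37 deg C, given compound at single 50 µM final, then IGF (6 nM final) for 20 min at 37 deg C. Lysed; phospho-Akt Ser473 by HTRF after 24 h, 665/615 ratio.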
CtBP-E1A inh – blocks the CtBP interaction with E1A. AlphaScreen GST-E1A/His-CtBP binding, 1536-well; hits give low values. activity change, % (no concentration beside the values). hit rate 0.49% among 340,000
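Steps: dispense buffer (Tris pH 8.0, NaCl 300 mM, TCEP 1 mM, BSA, Tween 20); add 5X protein mix (GST-E1A, His-CtBP, 125 nM each); pin 23 nL compound; 2 h at 37 °C, dark; add 5X beads (50 ug/mL); 1 h; read.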
Six1-Eya2 blk – inhibitors of human Six1/Eya2 interaction; hit rate 0.56% among 360,000; AlphaScreen GST-Six1/His-Eya2 binding, biochemical; hits give low values; activity change, % (test concentration not listed); Q15475+O00167
Target sequence (O00167 whole entry, looked up): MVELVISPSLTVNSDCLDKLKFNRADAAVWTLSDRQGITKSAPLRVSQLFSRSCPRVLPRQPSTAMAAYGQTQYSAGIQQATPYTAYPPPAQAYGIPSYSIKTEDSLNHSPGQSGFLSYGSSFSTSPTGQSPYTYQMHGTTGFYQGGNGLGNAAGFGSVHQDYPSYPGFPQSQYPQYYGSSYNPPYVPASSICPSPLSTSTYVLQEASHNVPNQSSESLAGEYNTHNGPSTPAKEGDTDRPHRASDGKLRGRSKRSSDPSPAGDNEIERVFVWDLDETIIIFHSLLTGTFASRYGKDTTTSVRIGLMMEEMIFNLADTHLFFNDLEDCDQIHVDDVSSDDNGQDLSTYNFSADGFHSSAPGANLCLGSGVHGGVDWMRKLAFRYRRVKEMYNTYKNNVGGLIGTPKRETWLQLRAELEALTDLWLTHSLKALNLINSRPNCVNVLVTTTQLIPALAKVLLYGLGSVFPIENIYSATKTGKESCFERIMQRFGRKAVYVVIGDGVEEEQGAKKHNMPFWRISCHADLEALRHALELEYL
Target sequence (Q15475 whole entry, looked up): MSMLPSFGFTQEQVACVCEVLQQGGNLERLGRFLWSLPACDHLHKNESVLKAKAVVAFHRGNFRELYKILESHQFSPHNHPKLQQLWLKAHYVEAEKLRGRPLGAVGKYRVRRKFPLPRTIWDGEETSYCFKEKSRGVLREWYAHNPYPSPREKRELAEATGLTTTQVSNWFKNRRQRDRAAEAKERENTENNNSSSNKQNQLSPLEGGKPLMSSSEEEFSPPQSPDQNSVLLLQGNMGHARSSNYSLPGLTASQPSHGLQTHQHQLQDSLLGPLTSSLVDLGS
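AlphaScreen luminescence read after one hour at 37 °C in darkness. Pin-transferred compounds met GST-Six1 and His-Eya2 protein (5X stock 250 nM/500 nM) plus glutathione donor and Ni-chelate acceptor beads (5X, 50 ug/mL).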
CCT modulator – cytosolic chaperonin activity modulation | purified chaperonin ATPase assay, HTRF ADP detection, 30 min | activity change, % (no concentration beside the values), hits read low | hit rate 0.3% among 360,000; in the data active means activity change below about -30%
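First, chaperonin was dispensed at 40 nM or 20 nM final depending on batch activity. Next, compounds were pinned at 76 uM and ATP added at 10 uM. After 30 min at 37 °C, ADP detection reagents ran 30 min at ambient temperature.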
Hits are given with their value; – = inactive; ? = inconclusive; · = no result given; ! = a repeat was not active. Unless noted, no stated cut-off is given here; in the data, active means activity change below about -65%; inconclusive means mostly about -30% to -63%; inactive means weaker than that.

SMILES | pAkt inh | CtBP-E1A inh | Six1-Eya2 blk | CCT modulator
CC(=O)Nc1ccc(NC(=O)C(C)OC(=O)c2cccc(S(=O)(=O)N3CCCCCC3)c2)cc1 (stereo not given) | – | – | – | –
CCOCC(=O)Nc1nnc(SCCOC)s1 | -85.5% | – | – | –
CC1CCN(C2=C(NS(=O)(=O)c3ccc(Cl)cc3)C(=O)c3ccccc3C2=O)CC1 | – | ? | – | –
CCCC(=O)NC(c1ccc(Cl)cc1)c1ccc2cccnc2c1O (stereo not given) | – | -77 | -70 | –
CCOC(=O)c1ccc(CN(Cc2ccccc2)S(=O)(=O)c2cccc([N+](=O)[O-])c2)cc1 | – | – | – | -33
CC(=O)N1CCC(C(=O)Nc2ccccc2)(N(Cc2ccccc2)C(=O)c2cccnc2)CC1 | -112.6% | – | – | –
CCN1/C(=C2\C(=O)N(C)C(=S)N2C)C=Cc2ccccc21 | – | – | ? | –
CCCC(=O)NC(c1ccc(C)cc1)c1ccc2cccnc2c1O (stereo not given) | – | -90 | -66 | –
COc1cccc(OCc2cc(C(=O)N(Cc3ccccc3)CC3CC3)no2)c1 | – | – | – | –
Cc1ccc(C(=O)N2CCN(c3ccccc3)CC2)cc1S(=O)(=O)N1CCCC1 | -107.0% | – | – | –
CCc1ccc(CNC(=O)CCC(=O)N2Cc3cccc(OC)c3Oc3ncccc32)cc1 | – | · | – | –
O=C(NC(=S)NNC(=O)c1cc2ccccc2cc1O)c1ccco1 | – | -93.9 | -91.4 | –
CCN(C(=O)CN1CCCC(C)C1)c1c(N)n(Cc2ccccc2)c(=O)[nH]c1=O (stereo not given) | – | – | – | –
COc1cc(/C=N/NC(=O)CCN2CCN(c3ccccc3)CC2)cc(OC)c1OC | – | -80 | -82 | –
CC(Cl)C(=O)c1c[nH]c2ccccc12 (stereo not given) | – | – | – | –
Cc1ccc(S(=O)(=O)N2CCN(C(=O)N(C)C)CC2)cc1C | – | – | – | -52
COc1c(C)cc(C(O)c2ncc(-c3ccc4ccccc4c3)[nH]2)cc1C (stereo not given) | – | – | – | –
CC1(C)S[C@@H]2[C@H](NC(=O)Cc3ccccc3)C(=O)N2[C@H]1C(=O)O | – | – | – | –
Cn1c(=NC(=O)C2CCN(S(=O)(=O)c3cccs3)CC2)sc2ccccc21 | -90.9%! | – | – | –
Cc1nc2ccccc2c(=O)n1/N=C/c1ccc(O)cc1 | – | – | – | –
CCOC(=O)CCCCCN(Cc1ccccc1)S(=O)(=O)c1ccc([N+](=O)[O-])cc1 | – | ? | ? | –
CN(Cc1ccc(Cl)cc1)C(=O)c1ccccc1SCC(=O)N1CCCC1 | – | – | – | -50
CC(=C/c1ccccc1)/C=N/NC(=O)c1cnccn1 | – | – | – | –
CC(=O)c1ccc(NC(=O)CN2CCN(c3ccccc3)CC2)cc1 | – | – | – | -34
Cn1cnc([N+](=O)[O-])c1Sc1ccc(Br)cc1 | – | · | – | –
SMILES | pAkt inh | CtBP-E1A inh | Six1-Eya2 blk | CCT modulator
Brc1cc2c(cc1/C=N/Nc1nc(N3CCOCC3)nc(N3CCOCC3)n1)OCO2 | – | – | – | –
CCN(CC)CCNC(=O)C1(O)c2cc(Br)ccc2NC(=O)N1c1ccccc1 (stereo not given) | – | – | – | –
CCCCC(=O)NC(c1ccc(N(C)C)cc1)c1ccc2cccnc2c1O (stereo not given) | – | -91 | -70 | –
Cc1nnc(N/N=C/c2ccc([N+](=O)[O-])cc2)n1N | – | ? | -68 | –
O=C(/C=C/c1cccs1)NC(=S)NNC(=O)c1ccccc1O | – | -94.1 | -75.7 | –
O=[N+]([O-])c1ccccc1Oc1ccc(S(=O)(=O)N2CCOCC2)cc1 | – | – | – | –
Cc1ccn2c(Nc3ccccc3)c(-c3ccccn3)nc2c1 | – | -78 | -74 | -37
Clc1ss/c(=N\c2ccccn2)c1Cl | – | -86.3 | -91.7 | –
CC(C)COC(=O)Nc1nnc(SCCOc2ccccc2)s1 | – | – | – | –
CCCN1C(=O)/C(=C2/C=Cc3ccccc3N2CC)SC1=S | – | -76 | -76 | –
Cc1cc(Cl)ccc1C(O)c1ncc(-c2ccc(C(F)(F)F)cc2)[nH]1 (stereo not given) | – | – | – | –
CC(Oc1ccc(Cl)cc1Cl)C(=O)Nc1cccnc1 (stereo not given) | -112% | – | – | –
CCOC(=O)C1CCN(S(=O)(=O)CCNC(=O)c2ccc(F)cc2)CC1 | – | – | – | –
CC(=O)N/C(=N\c1nc(C)cc(C)n1)Nc1ccc2ccccc2c1 | – | – | – | –
